Active and inactive are the calls of the source. Unless noted, the rule behind the calls is not given here.
Legend:
[1] = A549 cell viability effects, profiling panel, calcein-AM fluorescence, 48 h, basal (AID 1162); settings: higher = more signal; note: test concentration not given here
[2] = adipocyte viability effects, profiling panel, cell-based, 3T3-L1 adipocytes, calcein-AM fluorescence, 48 h, basal (AID 1163); settings: 3T3-L1 adipocytes viability, higher = more signal; note: test concentration not given here
[3] = HepG2 cell viability effects, profiling panel, calcein-AM fluorescence, 48 h, basal (AID 1164); settings: higher = more signal; note: test concentration not given here
[4] = MM1S cell viability effects, profiling panel, calcein-AM fluorescence, 48 h, basal (AID 1165); settings: higher = more signal;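 note: viability of MM1S multiple myeloma cells under basal unstimulated conditions; test concentration not given here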
[5] = basal RPMI8226 viability, no added stimulus, profiling panel, cell-based, calcein-AM fluorescence, 48 h, PK04 Diversity Set (AID 1166); settings: RPMI8226 myeloma viability, higher = more signal;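 note: cells grown under basal conditions without added stimulus; test concentration not given here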
[6] = basal HepG2 mitochondrial membrane potential changes, profiling panel, cell-based, JC-1 fluorescence, 24 h, 100 nL compound (AID 1167); settings: higher = more signal; note: test concentration not given here
[7] = basal 3T3-L1 adipocyte mitochondrial potential changes, profiling panel, cell-based, JC-1 fluorescence, 3T3-L1 adipocytes, 24 h, 100 nL compound (AID 1168); settings: JC-1 mitochondrial fluorescence, higher = more signal, called active from +8 up or from −8 down; note: test concentration not given here
[8] = basal RPMI8226 mitochondrial membrane potential changes, profiling panel, cell-based, JC-1 fluorescence, 24 h, 100 nL compound (AID 1169); settings: RPMI8226 myeloma, JC-1 mitochondrial potential fluorescence, higher = more signal; note: test concentration not given here
[9] = basal MM1S mitochondrial membrane potential changes, profiling panel, cell-based, JC-1 fluorescence, 24 h, 100 nL compound (AID 1170); settings: higher = more signal; note: test concentration not given here
[10] = A549 lung cancer cell viability effects, profiling panel, resazurin fluorescence, 24 h, PK04 Diversity Set (AID 1171); settings: higher = more signal, called active from +8 up or from −8 down; note: test concentration not given here
[11] = HepG2 liver cancer cell viability effects, profiling panel, resazurin fluorescence, 24 h, PK04 Diversity Set (AID 1172); settings: higher = more signal; note: test concentration not given here
[12] = basal S. cerevisiae growth modulation, no modifier, primary screen, OD600, strain BY4716, 24 h, basal condition (AID 1173); settings: OD600, 24 h, higher = more signal, called active from +8 up or from −8 down
[13] = MM1S myeloma cell viability, profiling panel, resazurin fluorescence, basal, 24 h, PK04 Diversity Set (AID 1174); settings: higher = more signal, called active from +8 up or from −8 down;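 note: MM1S multiple myeloma cell line; test concentration not given here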
[14] = biological target: Dihydroorotate dehydrogenase (quinone), mitochondrial (Plasmodium falciparum (isolate 3D7)) (UniProt Q08210); test: PfDHODH enzyme inhibitors, primary screen, biochemical, C-terminal His tag, absorbance 600 nm (AID 1175); settings: DCIP absorbance 600 nm, higher = more signal, called active from +8 up or from −8 down;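 note: recombinant parasite enzyme with a five histidine tag at its C terminus; test concentration not given here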
Sequence of Dihydroorotate dehydrogenase (quinone), mitochondrial (Plasmodium falciparum (isolate 3D7)) (Q08210 whole entry, looked up): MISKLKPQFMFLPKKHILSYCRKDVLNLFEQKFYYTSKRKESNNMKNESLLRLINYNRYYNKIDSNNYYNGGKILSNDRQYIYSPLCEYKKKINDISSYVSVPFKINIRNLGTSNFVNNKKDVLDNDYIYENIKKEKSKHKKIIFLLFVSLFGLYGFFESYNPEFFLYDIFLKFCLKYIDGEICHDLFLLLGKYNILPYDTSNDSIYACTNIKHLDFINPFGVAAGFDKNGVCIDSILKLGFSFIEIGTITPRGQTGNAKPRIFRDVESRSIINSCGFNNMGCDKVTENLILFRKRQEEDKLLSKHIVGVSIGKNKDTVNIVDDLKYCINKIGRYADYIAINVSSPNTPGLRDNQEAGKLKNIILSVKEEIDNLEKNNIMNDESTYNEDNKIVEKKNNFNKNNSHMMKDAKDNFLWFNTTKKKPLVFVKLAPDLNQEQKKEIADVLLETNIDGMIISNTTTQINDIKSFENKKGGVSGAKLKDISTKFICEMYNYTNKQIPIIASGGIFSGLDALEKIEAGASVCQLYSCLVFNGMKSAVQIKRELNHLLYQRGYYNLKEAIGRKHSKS

[15] = P. aeruginosa biofilm formation inhibitors, primary screen, strain PAO1, LB-PBS medium, absorbance 600 nm (AID 1176); note: test concentration not given here; settings: P. aeruginosa PAO1 growth/biofilm, A600, 12 h; higher = more signal
[16] = S. cerevisiae RM11-1a growth modifiers, primary screen, strain RM11-1a, OD600, basal, 24 h (AID 1177); settings: OD600, 24 h, higher = more signal, called active from +8 up or from −8 down;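 note: cultures grown under basal conditions with no added stressor; test concentration not given here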
[17] = E. coli acrAB mutant growth effects, primary screen, E. coli filamentation inducers, strain DRC39, OD650, 24 h (AID 1178); settings: higher = more signal, called active from +8 up or from −8 down;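 note: growth measured as culture turbidity by optical density at 650 nm; test concentration not given here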
[18] = E. coli acrAB mutant growth effects, primary screen, E. coli filamentation inducers, strain DRC39, OD650, 48 h (AID 1179);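 note: screen aims at cell division blockers that make cells filament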; settings: E. coli DRC39 delta-acrAB growth, higher = more signal, called active from +8 up or from −8 down
[19] = RPMI8226 myeloma cell viability, profiling panel, resazurin fluorescence, basal, 24 h, PK04 Diversity Set (AID 1180); settings: higher = more signal;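 note: RPMI8826 multiple myeloma cell line at 5000 cells per well; test concentration not given here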
[20] = biological target: E3 ubiquitin-protein ligase XIAP (Homo sapiens) (UniProt P98170); test: XIAP binders, primary screen, biophysical, small-molecule microarray, fluorescence 635 nm (AID 1181); settings: small-molecule microarray binding, higher = more signal;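 note: score merges 667 nm emission and signal to noise over triplicate slides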
Sequence of E3 ubiquitin-protein ligase XIAP (Homo sapiens) (P98170 whole entry, looked up): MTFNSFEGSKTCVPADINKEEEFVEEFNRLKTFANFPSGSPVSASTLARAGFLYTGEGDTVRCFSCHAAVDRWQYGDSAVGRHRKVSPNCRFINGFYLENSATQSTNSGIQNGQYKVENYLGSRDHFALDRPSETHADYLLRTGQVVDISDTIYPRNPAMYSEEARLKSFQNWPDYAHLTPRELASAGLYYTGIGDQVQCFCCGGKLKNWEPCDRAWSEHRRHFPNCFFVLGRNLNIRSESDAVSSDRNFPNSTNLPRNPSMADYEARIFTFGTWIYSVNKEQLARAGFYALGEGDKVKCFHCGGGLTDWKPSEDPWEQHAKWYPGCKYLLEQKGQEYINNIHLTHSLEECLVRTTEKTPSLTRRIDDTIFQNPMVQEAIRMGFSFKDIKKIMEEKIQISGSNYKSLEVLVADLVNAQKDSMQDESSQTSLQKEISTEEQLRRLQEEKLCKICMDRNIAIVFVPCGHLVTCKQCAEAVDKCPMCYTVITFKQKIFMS

| Compound | z-score [1] | z-score [2] | z-score [3] | z-score [4] | z-score [5] | z-score [6] | z-score [7] | z-score [8] | z-score [9] | z-score [10] | z-score [11] | z-score [12] | z-score [13] | composite z-score [14] | z-score [15] | z-score [16] | z-score [17] | z-score [18] | z-score [19] | composite z-score [20] |
| --- | --- | --- | --- | --- | --- | --- | --- | --- | --- | --- | --- | --- | --- | --- | --- | --- | --- | --- | --- | --- |
| C[C@]1(C(=O)NCCN2CCOCC2)c2ccccc2C(=O)N(Cc2cc(F)cc(C(F)(F)F)c2)[C@H]1c1ccc(CO)cc1 | 0.13 | -0.35 | 0.545 | -0.89 | 0.231 | 2.36 | 0.835 (inactive) | 0.695 | -0.714 | 0.693 (inactive) | -0.0395 | 0.375 (inactive) | -0.464 (inactive) | 0.376 (inactive) | 0.664 (inactive) | 0.0645 (inactive) | 1 (inactive) | 1.67 (inactive) | 0.0794 | -0.116 |
| COc1cc(NN2C(C(O)C3CCCCC3)C=CC3C(=O)N(C)C(=O)C32)cc(OC)c1OC (stereo not given) | -0.536 | -0.0026 | -0.848 | -0.197 | 0.436 | -0.326 | -0.657 (inactive) | 0.316 | 0.144 | -0.825 (inactive) | -0.721 | 1.28 (inactive) | -1.43 (inactive) | -0.187 (inactive) | 0.462 (inactive) | 0.668 (inactive) | -0.276 (inactive) | -0.498 (inactive) | -1.35 | 0.279 |
| O=C1C[C@@](C(=O)NCC(F)(F)F)(c2ccc([N+](=O)[O-])cc2)[C@@H](c2ccc(CO)cc2)N1CC12CC3CC(CC(C3)C1)C2 | -1.8 | 1.4 | -1.57 | -2.72 | -4.39 | -1.09 | -1.29 (inactive) | -1.04 | -0.0442 | -2.08 (inactive) | -1.85 | 0.188 (inactive) | -1.4 (inactive) | 0.042 (inactive) | 0.36 (inactive) | 0.419 (inactive) | -0.229 (inactive) | -0.684 (inactive) | -2.92 | 0.144 |
| COCCOC(=O)N1C(=O)[C@@]2(c3cc(C#CCNC(N)=O)ccc31)[C@H](c1ccc(O)cc1)N1[C@H](c3ccccc3)[C@H](c3ccccc3)OC(=O)[C@H]1[C@@H]2C(N)=O | 1.66 | -0.654 | 0.405 | 0.337 | -0.933 | 2.07 | -0.0574 (inactive) | -0.932 | -0.139 | 0.934 (inactive) | 1.18 | 0.282 (inactive) | -0.96 (inactive) | 0.329 (inactive) | 0.0568 (inactive) | 0.203 (inactive) | 0.507 (inactive) | 1.28 (inactive) | -0.938 | 0.0372 |
| COc1cc(NN2C(C(O)c3ccc(I)cc3)C=CC3C(=O)N(c4ccccc4)C(=O)C32)cc(OC)c1OC (stereo not given) | -0.844 | -0.294 | -0.683 | -0.344 | -1.4 | -1.14 | -1.46 (inactive) | -0.786 | -1.4 | -0.749 (inactive) | -1.35 | 0.645 (inactive) | -0.694 (inactive) | -0.755 (inactive) | 0.835 (inactive) | 0.0247 (inactive) | 0.456 (inactive) | 0.176 (inactive) | -1.34 | 0.162 |
| C=C(COC)/C(=C/C[C@@H](OC(C)=O)c1ccc(CO)o1)c1cc(C(=O)OC)ccc1OC | -0.109 | -0.461 | 0.322 | -0.425 | -0.0799 | 0.0492 | 0.208 (inactive) | -0.726 | -0.927 | 0.072 (inactive) | -0.0453 | 0.196 (inactive) | -0.216 (inactive) | -0.0894 (inactive) | 0.637 (inactive) | 0.317 (inactive) | 0.65 (inactive) | 0.638 (inactive) | 0.205 | -0.173 |
| CO[C@H]1O[C@H](CO)[C@@H](OC(=O)CCc2ccccc2)[C@H](OC(=O)c2cc3ccccc3[nH]2)[C@H]1OC(=O)c1cc2ccccc2[nH]1 | 0.98 | 0.679 | 0.138 | -2.82 | -2.54 | -2.04 | 1.36 (inactive) | -0.502 | -1.1 | -2.84 (inactive) | -1.4 | -1.14 (inactive) | -2.09 (inactive) | -1.62 (inactive) | 1.38 (inactive) | 0.033 (inactive) | 0.367 (inactive) | 1.2 (inactive) | -2.49 | -0.156 |
| O=C1OCC=C[C@H]2OC34C=CCN(c5ccc6ccccc6c5)C(=O)[C@H]3N(CCCCCO)C(=O)[C@@H]4[C@@H]12 (stereo not given in full) | -0.381 | -0.0217 | -1.08 | 0.589 | 0.0725 | -0.913 | -0.436 (inactive) | -0.0765 | 0.313 | -1.01 (inactive) | -0.658 | -0.459 (inactive) | -0.818 (inactive) | 0.28 (inactive) | -0.634 (inactive) | 0.176 (inactive) | -1.19 (inactive) | -1.3 (inactive) | -0.887 | -0.0286 |
